Eleven molecules from PubChem BioAssay (EPA / NIEHS) can be followed below.

SMILES strings stand for the structures. Inconclusive results are not listed. The source made the active and inactive calls. The calls were made as follows, unless noted: active = hit-call score of the fitted dose curve at least 0.9, where 1 is the maximum; inactive = score below 0.9.

Assay [1] addresses Myc proto-oncogene protein (Homo sapiens) (UniProt P01106). Kind of assay: ATG_Myc_CIS: Attagene CIS-FACTORIAL HepG2 Assay for human Myelocytomatosis (Myc) Proto-Oncogene Transcription Factor (AID 2282990). The settings on record: HepG2, Attagene cis-reporter transcription factor activity; actives raise or lower the signal. In a few lines:
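HepG2, transient MRTU transfection (cis promoters, endogenous TFs); 24 h dosing; TriZol RNA → oligo(dT) RT → PCR → 6-FAM primer extension → HpaI cut → CE. Bidirectional fit vs DMSO.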

Assay [2] in a line: ATG_NF_kB_CIS: Attagene CIS-FACTORIAL HepG2 Assay for human Nuclear Factor Kappa B (NF-kB) (AID 2282991). The settings on record: HepG2 Attagene cis-factorial NF-kB reporter mRNA; actives raise or lower the signal. Put shortly: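 HepG2 cells transfected with cis-promoter-driven reporter units, so endogenous transcription factor activity is measured. Reporter mRNA quantified 24 h after dosing by RT-PCR and capillary electrophoresis, with bidirectional fitting against DMSO.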

Assay [3] can be described thus: ATG_NRF2_ARE_CIS: Attagene CIS-FACTORIAL HepG2 Assay for human Nuclear Factor Erythroid 2 Related Factor 2 (NFR2) response to Antioxidant Response Elements (ARE) (AID 2282992). To be noted: HepG2 Attagene ARE/NRF2 reporter, transcription factor activity; actives raise or lower the signal. In a few lines:
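Endogenous transcription factor activity read out as reporter transcript levels (RT-PCR plus capillary electrophoresis, fluorescence) in transiently transfected HepG2 cells. Measured at 24 h after dosing; gain or loss of signal fitted versus DMSO.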

Assay [4] can be described thus: ATG_Oct_MLP_CIS: Attagene CIS-FACTORIAL HepG2 Assay for human Octamer-Binding Transcription Factor (Oct) (AID 2282993). To be noted: HepG2 Attagene cis-factorial Oct reporter, mRNA; actives raise or lower the signal. Put shortly:
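Readout is reporter transcript level from RT-PCR with fluorescent primer extension and capillary electrophoresis, fitted in both directions against DMSO. Transfected HepG2 reporter units report endogenous factor activity after 24 h dosing.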

Assay [5] addresses Cellular tumor antigen p53 (Homo sapiens) (UniProt P04637). Kind of assay: ATG_p53_CIS: Attagene CIS-FACTORIAL HepG2 Assay for human p53 Transcription Factor (AID 2282994). To be noted: HepG2 p53 cis-element reporter, Attagene mRNA; actives raise or lower the signal. In a few lines: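 Endogenous p53 activity read in transiently transfected HepG2 from a cis-element-driven reporter transcript after 24 h exposure. RNA reverse-transcribed, PCR-amplified, fluorescently labelled and sized by capillary electrophoresis; gain or loss fitted against DMSO baseline.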

Assay [6] deals with human Peroxisome Proliferator-activated Receptor alpha (PPARa), PPARA (gene 5465) (UniProt Q07869). Description: ATG_PPARa_TRANS: Attagene TRANS-FACTORIAL HepG2 Assay for human Peroxisome Proliferator-activated Receptor alpha (PPARa) (AID 2283001; active = hit-call score of the fitted dose curve at least 0.9, where 1 is the maximum). In a few lines:
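Transfected HepG2 cells treated with test chemical for 24 h. RNA isolated, reverse-transcribed with oligo(dT), PCR-amplified, FAM-labelled and HpaI-digested. Fragments sized by capillary electrophoresis; gain-of-signal fit relative to DMSO.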

The target in assay [7] is human Peroxisome Proliferator-activated Receptor delta (PPARd), PPARD (gene 5467) (UniProt Q03181). Kind of assay: ATG_PPARd_TRANS: Attagene TRANS-FACTORIAL HepG2 Assay for human Peroxisome Proliferator-activated Receptor delta (PPARd) (AID 2283002; active = hit-call score of the fitted dose curve at least 0.9, where 1 is the maximum). Put shortly:
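Transient HepG2 transfection (multiple GAL4-UAS RTUs, chimeric receptor-Gal4); 24 h dosing; total RNA → oligo(dT) RT → PCR → 6-FAM primer extension → HpaI cut → CE. Positive direction vs DMSO.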

Assay [8] addresses human Retinoic Acid Receptor beta (RARb), RARB (gene 5915) (UniProt P10826). Kind of assay: ATG_RARb_TRANS: Attagene TRANS-FACTORIAL HepG2 Assay for human Retinoic Acid Receptor beta (AID 2283004; active = hit-call score of the fitted dose curve at least 0.9, where 1 is the maximum). In a few lines: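 HepG2 cells transiently transfected with multiplexed GAL4-UAS reporter units expressing chimeric NR–Gal4 fusions; 24 h compound exposure. Reporter mRNA quantified by RT-PCR, 6-FAM labelling, HpaI digestion and capillary electrophoresis; gain-of-signal fitted against DMSO baseline.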

The target of assay [9] is Retinoic acid receptor alpha (Homo sapiens) (UniProt P10276). Kind of assay: ATG_RARa_TRANS: Attagene TRANS-FACTORIAL HepG2 Assay for human Retinoic Acid Receptor alpha (RARa) (AID 2283005; active = hit-call score of the fitted dose curve at least 0.9, where 1 is the maximum). In a few lines:
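Reporter transcripts, measured by RT-PCR with fluorescent labeling and capillary electrophoresis after 24 h dosing, reflect activity of an exogenous human RARa–GAL4 fusion in transiently transfected HepG2. Fitted for increase relative to DMSO.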

The target of assay [10] is Peroxisome proliferator-activated receptor gamma (Homo sapiens) (UniProt P37231). Kind of assay: ATG_PPARg_TRANS: Attagene TRANS-FACTORIAL HepG2 Assay for human Peroxisome Proliferator-activated Receptor-gamma (PPARg) (AID 2283007; active = hit-call score of the fitted dose curve at least 0.9, where 1 is the maximum). In a few lines: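 HepG2 cells are transiently transfected with GAL4-UAS reporter units driven by chimeric NR-Gal4 fusions and dosed for 24 h. Reporter mRNA is quantified by RT-PCR, 6-FAM labelling, HpaI digestion and capillary electrophoresis. Induction is scored against DMSO.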
Peroxisome proliferator-activated receptor gamma (Homo sapiens), sequence (P37231 whole entry, looked up, the tested form may be a part): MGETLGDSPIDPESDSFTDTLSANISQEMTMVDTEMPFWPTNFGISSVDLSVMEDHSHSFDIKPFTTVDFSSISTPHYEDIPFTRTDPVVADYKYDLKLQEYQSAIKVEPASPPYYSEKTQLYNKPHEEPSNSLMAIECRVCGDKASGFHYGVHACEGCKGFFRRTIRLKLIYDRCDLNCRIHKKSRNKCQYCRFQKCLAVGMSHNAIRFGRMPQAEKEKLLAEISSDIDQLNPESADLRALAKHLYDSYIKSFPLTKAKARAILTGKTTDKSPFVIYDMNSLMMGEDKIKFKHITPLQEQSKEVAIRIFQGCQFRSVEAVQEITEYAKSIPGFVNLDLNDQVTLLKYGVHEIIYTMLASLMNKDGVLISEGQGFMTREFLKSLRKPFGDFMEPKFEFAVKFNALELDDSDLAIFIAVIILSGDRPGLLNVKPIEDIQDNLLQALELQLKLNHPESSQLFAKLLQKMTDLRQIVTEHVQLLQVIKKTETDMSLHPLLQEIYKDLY

Assay [11] addresses Nuclear receptor subfamily 1 group I member 2 (Homo sapiens) (UniProt O75469). Description: ATG_PXR_TRANS: Attagene TRANS-FACTORIAL HepG2 Assay for human Pregnane X Receptor (PXR) (AID 2283008; active = hit-call score of the fitted dose curve at least 0.9, where 1 is the maximum). In a few lines: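 Transactivation by exogenous PXR–GAL4 fusion measured as reporter transcript induction after 24 h compound treatment of transfected human HepG2 cells. Read-out via RT-PCR and capillary electrophoresis of labelled fragments, fitted upward relative to DMSO.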

Assay [12] concerns the target human Retinoic Acid Receptor gamma (RARg), RARG (gene 5916) (UniProt P13631). Kind of assay: ATG_RARg_TRANS: Attagene TRANS-FACTORIAL HepG2 Assay for human Retinoic Acid Receptor gamma (RARg) (AID 2283009; active = hit-call score of the fitted dose curve at least 0.9, where 1 is the maximum). In a few lines:
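Readout: reporter transcript levels via RT-PCR, 6-FAM primer-extension labelling, HpaI digestion and capillary electrophoresis. Cells: HepG2 carrying transfected RARg-GAL4 chimera plus UAS reporter set. Dosing 24 h; DMSO negative control.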

In assay [13] the target is human RAR-related Orphan Receptor beta (RORb), RORB (gene 6096) (UniProt Q92753). Description: ATG_RORb_TRANS: Attagene TRANS-FACTORIAL HepG2 Assay for human RAR-related Orphan Receptor beta (RORb) (AID 2283010; active = hit-call score of the fitted dose curve at least 0.9, where 1 is the maximum). In a few lines: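 HepG2, transient MRTU transfection (GAL4-UAS reporters, exogenous NR-Gal4 chimeras); 24 h compound exposure; total RNA → RT-PCR → 6-FAM primer extension → HpaI digest → CE fluorescence. Positive direction vs DMSO baseline.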
human RAR-related Orphan Receptor beta (RORb), RORB (gene 6096), sequence (Q92753 whole entry, looked up, the tested form may be a part): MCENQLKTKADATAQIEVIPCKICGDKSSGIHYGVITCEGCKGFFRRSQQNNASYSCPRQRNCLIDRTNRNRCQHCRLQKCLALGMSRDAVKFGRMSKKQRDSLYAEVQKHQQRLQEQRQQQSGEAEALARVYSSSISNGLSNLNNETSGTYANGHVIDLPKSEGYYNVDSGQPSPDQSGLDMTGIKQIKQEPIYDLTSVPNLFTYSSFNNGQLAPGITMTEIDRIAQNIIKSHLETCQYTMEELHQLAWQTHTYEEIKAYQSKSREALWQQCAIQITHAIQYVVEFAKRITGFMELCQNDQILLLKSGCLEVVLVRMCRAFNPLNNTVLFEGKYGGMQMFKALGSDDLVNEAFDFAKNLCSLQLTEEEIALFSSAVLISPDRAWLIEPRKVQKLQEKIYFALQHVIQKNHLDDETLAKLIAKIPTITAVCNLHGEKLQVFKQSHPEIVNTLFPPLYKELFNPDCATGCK

Assay [14] can be described thus: BSK_3C_TissueFactor: BioMAP Diversity Plus: 3C Assay for Tissue Factor Biomarker Activity (AID 2282997). To be noted: BioMAP 3C HUVEC, tissue factor biomarker readout; actives raise or lower the signal. Put shortly:
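Readout: Tissue Factor ELISA. Cells: human primary umbilical vein endothelium. Time: 24 h after dosing. Analysis: bidirectional fit, DMSO baseline.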

Assay [15] is described as follows: BSK_3C_uPAR: BioMAP Diversity Plus: 3C Assay for Urokinase-type plasminogen activator receptor (uPAR) Biomarker Activity (AID 2282998). To be noted: BioMAP 3C HUVEC, uPAR biomarker ELISA; actives raise or lower the signal. In a few lines:
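Cell-surface uPAR on HUVEC (3C system) read by ELISA at 24 h post-treatment, with DMSO as baseline and fitting in both directions. Parallel cultures stained with SRB to flag overt cytotoxicity.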
(In general: An ELISA detects its analyte on a solid surface through an enzyme-linked reagent.)

A short description of assay [16]: BSK_3C_VCAM1: BioMAP Diversity Plus: 3C Assay for Vascular cell adhesion molecule 1 (VCAM1) Biomarker Activity (AID 2282999). To be noted: BioMAP 3C HUVEC, VCAM1 ELISA, cytokine-stimulated; actives raise or lower the signal. In a few lines:
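Activity fitted in both directions relative to DMSO, with ELISA measurement of the surface marker on primary HUVEC (3C) at 24 h post-treatment; parallel SRB staining (0.1% SRB, TCA-fixed, 560 nm) flagged overt cytotoxicity.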

A short description of assay [17]: BSK_4H_Eotaxin3: BioMAP Diversity Plus: 4H Assay for Eotaxin 3 Biomarker Activity (AID 2283000).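 Also: CCL26 protein level quantified by ELISA in parallel with SRB cytotoxicity check.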 The settings on record: primary human endothelial cells (HUVEC); actives raise or lower the signal. Put shortly:
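HUVEC, 24 h post-dose, ELISA for Eotaxin-3/CCL26. Gain or loss of signal fitted bidirectionally vs DMSO baseline.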

The nature of assay [18]: BSK_3C_Proliferation: Cell Proliferation Assessment in the BioMAP Diversity Plus: 3C Assay (AID 2283006). To be noted: primary human endothelial cells (HUVEC). Put shortly:
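HUVEC, sub-confluent; 48 h chemical exposure; 10% TCA fix, 0.1% SRB stain, A560 total protein. Gain or loss of signal fitted both directions vs DMSO control.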

Assay [19] has as its target human RAR-related Orphan Receptor gamma (RORg), RORC (gene 6097) (UniProt P51449). Kind of assay: ATG_RORg_TRANS: Attagene TRANS-FACTORIAL HepG2 Assay for human RAR-related Orphan Receptor gamma (RORg) (AID 2283011; active = hit-call score of the fitted dose curve at least 0.9, where 1 is the maximum). Put shortly: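 Readout: reporter transcript induction (RT-PCR, fluorescent primer extension, capillary electrophoresis) after 24 h compound exposure of transiently transfected HepG2 cells carrying a RORg-Gal4 chimera and GAL4-UAS reporters; DMSO served as baseline, with increasing signal fitted.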

Nuclear receptor subfamily 1 group I member 2 (Homo sapiens), sequence (O75469 whole entry, looked up, the tested form may be a part): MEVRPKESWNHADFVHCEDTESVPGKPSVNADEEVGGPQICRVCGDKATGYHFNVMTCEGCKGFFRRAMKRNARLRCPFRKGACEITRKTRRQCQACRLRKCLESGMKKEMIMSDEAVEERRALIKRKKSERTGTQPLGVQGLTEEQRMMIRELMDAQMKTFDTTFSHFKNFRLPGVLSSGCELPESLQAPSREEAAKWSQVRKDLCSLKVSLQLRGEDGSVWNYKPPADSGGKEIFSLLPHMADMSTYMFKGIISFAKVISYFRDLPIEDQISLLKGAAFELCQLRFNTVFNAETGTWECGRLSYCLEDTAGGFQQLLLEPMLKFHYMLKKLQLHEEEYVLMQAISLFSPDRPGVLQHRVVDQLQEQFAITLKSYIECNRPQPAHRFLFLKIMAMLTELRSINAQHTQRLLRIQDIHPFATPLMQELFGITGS
human RAR-related Orphan Receptor gamma (RORg), RORC (gene 6097), sequence (P51449 whole entry, looked up, the tested form may be a part): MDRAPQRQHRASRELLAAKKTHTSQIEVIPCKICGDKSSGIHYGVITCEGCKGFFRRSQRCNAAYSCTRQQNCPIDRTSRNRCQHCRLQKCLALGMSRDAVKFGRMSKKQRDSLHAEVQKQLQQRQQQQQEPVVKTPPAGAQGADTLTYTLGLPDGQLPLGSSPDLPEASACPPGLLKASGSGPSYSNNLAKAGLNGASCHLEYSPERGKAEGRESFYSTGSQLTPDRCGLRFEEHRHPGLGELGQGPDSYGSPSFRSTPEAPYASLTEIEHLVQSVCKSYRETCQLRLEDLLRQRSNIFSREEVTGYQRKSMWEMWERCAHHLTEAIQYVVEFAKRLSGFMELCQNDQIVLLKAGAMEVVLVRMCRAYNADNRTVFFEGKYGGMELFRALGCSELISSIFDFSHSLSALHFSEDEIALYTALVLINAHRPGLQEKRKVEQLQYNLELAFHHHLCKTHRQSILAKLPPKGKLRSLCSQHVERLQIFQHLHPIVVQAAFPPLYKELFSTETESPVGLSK
Cellular tumor antigen p53 (Homo sapiens), sequence (P04637 whole entry, looked up): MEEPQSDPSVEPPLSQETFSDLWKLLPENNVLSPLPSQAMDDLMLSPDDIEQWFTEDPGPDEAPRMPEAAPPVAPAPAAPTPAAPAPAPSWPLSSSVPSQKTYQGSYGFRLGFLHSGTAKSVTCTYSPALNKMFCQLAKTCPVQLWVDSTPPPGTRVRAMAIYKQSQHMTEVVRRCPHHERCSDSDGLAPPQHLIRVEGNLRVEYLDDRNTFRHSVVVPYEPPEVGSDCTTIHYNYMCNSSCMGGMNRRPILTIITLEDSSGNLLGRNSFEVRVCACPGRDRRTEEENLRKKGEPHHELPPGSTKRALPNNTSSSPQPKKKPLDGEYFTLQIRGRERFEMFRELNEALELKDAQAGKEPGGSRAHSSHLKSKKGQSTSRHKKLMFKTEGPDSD
human Retinoic Acid Receptor gamma (RARg), RARG (gene 5916), sequence (P13631 whole entry, looked up, the tested form may be a part): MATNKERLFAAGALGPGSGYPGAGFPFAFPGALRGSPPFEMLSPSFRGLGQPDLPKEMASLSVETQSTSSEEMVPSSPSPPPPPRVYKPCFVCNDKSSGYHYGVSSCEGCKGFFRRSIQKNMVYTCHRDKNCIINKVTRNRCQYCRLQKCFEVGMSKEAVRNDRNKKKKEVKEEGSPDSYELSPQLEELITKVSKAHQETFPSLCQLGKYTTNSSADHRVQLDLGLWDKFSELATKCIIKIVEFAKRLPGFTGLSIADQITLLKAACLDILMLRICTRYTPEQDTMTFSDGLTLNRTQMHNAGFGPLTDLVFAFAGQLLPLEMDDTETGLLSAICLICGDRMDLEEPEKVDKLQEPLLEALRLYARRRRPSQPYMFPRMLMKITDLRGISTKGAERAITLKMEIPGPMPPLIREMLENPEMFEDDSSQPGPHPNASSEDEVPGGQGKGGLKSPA
human Peroxisome Proliferator-activated Receptor delta (PPARd), PPARD (gene 5467), sequence (Q03181 whole entry, looked up, the tested form may be a part): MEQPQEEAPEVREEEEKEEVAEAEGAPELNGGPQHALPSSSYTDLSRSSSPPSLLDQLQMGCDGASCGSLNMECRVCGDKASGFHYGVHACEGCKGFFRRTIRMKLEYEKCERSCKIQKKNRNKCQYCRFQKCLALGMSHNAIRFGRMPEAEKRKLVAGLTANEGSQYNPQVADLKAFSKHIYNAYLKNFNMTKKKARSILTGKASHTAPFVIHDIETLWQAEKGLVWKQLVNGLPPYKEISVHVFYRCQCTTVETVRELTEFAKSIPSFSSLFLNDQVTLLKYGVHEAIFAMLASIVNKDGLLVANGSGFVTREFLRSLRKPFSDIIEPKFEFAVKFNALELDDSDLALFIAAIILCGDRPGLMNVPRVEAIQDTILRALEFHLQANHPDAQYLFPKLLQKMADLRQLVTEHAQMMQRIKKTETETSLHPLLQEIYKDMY
Retinoic acid receptor alpha (Homo sapiens), sequence (P10276 whole entry, looked up, the tested form may be a part): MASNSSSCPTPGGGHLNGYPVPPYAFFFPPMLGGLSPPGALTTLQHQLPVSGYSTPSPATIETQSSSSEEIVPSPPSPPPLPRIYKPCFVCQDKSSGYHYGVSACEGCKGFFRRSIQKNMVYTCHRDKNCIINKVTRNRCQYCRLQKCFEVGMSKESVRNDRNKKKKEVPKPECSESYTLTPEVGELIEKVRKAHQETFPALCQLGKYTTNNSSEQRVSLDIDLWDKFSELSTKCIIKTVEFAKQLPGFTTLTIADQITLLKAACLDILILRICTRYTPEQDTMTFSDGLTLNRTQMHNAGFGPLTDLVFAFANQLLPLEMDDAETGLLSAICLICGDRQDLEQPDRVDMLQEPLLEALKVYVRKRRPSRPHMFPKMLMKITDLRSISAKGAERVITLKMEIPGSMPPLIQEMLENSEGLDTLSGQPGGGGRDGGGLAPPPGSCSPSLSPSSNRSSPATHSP
Myc proto-oncogene protein (Homo sapiens), sequence (P01106 whole entry, looked up): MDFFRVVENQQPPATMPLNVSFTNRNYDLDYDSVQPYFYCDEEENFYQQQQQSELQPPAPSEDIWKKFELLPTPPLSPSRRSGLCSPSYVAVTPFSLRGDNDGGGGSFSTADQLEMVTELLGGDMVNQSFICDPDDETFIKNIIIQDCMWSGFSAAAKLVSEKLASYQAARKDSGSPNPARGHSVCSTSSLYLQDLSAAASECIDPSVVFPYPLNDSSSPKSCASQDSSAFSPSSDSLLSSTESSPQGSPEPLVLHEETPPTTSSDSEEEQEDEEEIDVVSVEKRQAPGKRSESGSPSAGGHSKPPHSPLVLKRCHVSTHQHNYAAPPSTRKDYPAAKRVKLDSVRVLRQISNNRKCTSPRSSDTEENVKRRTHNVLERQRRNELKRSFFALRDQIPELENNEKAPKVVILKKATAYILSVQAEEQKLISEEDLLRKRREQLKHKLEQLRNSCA
human Retinoic Acid Receptor beta (RARb), RARB (gene 5915), sequence (P10826 whole entry, looked up, the tested form may be a part): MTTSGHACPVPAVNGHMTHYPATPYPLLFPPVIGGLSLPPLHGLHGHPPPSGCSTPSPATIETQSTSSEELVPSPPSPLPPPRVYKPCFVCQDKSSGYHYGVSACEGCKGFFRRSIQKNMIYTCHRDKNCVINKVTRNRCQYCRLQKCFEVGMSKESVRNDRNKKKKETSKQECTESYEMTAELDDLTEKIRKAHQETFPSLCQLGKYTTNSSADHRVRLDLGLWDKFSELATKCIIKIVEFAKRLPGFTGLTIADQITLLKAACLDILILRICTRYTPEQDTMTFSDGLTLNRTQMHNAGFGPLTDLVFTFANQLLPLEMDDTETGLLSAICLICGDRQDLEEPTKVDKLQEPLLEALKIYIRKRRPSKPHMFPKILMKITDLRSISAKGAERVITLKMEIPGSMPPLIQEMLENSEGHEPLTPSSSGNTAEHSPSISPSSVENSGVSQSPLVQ

For `C[Si]1(C)O[Si](C)(C)O[Si](C)(C)O1`, the molecule was classed as inactive in assay [1], in assay [2], in [3], in [4], in assay [5] and in assay [6]. Besides, the molecule was classed as inactive in [7], in assay [8], in assay [9], in assay [10], in assay [11] and in assay [12]. Besides, the call in assay [13] was inactive.

The term AC50 denotes the concentration at which the activity in the assay is half-maximal. `c1ccc2cc(Nc3ccc(Nc4ccc5ccccc5c4)cc3)ccc2c1`: the outcome in assay [1], in assay [2], in assay [3], in assay [4], in assay [5] and in assay [15] was inactive. In addition, the outcome in [16], in assay [17], in [6], in assay [7], in [18] and in [10] was inactive. For the same molecule, the molecule was called inactive in assay [11] and in assay [13]. The AC50 in assay [14] was 13.9 µM (active).

In the case of `CC1=NN(c2ccc(S(=O)(=O)O)cc2)C(=O)C1`, the molecule was called inactive in [1], in assay [2], in assay [3], in assay [4], in assay [5] and in [6]. For the same molecule, the molecule was classed as inactive in assay [8], in [9], in assay [11], in assay [12] and in assay [19].

`COC(=O)c1ccc(OC)cc1`: the molecule was called inactive in assay [1], in [2], in [3], in assay [4], in [5] and in [6]. Also, the outcome in [10] and in [11] was inactive.

For `Cc1cc(S(=O)(=O)O)ccc1N=Nc1c(O)ccc2ccccc12`, the molecule was called inactive in assay [1], in assay [2], in assay [3], in assay [4], in [5] and in [6]. Besides, the outcome in assay [8], in assay [9], in [10], in assay [11], in [12] and in [13] was inactive.

With `COCCOC(=O)c1ccccc1C(=O)OCCOC`, the call in [1], in assay [2], in assay [3], in assay [4], in [5] and in assay [6] was inactive. Further, the molecule was called inactive in assay [7], in [10], in [11], in assay [13] and in [19].

On to `C=C(C)CNCC`, for which the molecule was classed as inactive in assay [1], in assay [2], in assay [3], in [4], in [5] and in [6]. Moreover, the outcome in [7] and in assay [12] was inactive.

`CCCCCCCCc1ccc(S(=O)(=O)O)cc1`: the result in [1], in assay [4], in assay [5], in [6], in assay [8] and in assay [9] was inactive. For the same molecule, the call in assay [11], in [12] and in assay [13] was inactive. Besides, the concentration at half-maximal activity (AC50) in assay [2] was 130 µM (active); in assay [3] it was 99.5 µM (active); in assay [10] it was 23.6 µM (active).

On to `O=c1c(O)c(-c2ccc(O)cc2)oc2cc(O)cc(O)c12`, for which the outcome in assay [1], in [2], in assay [4], in [5], in [6] and in [7] was inactive. Moreover, the call in [11] and in assay [19] was inactive. Further, the AC50 in assay [3] was 8.93 µM (active); in assay [10], 9.39 µM (active).

Consider `OCc1cccc(Oc2ccccc2)c1`, for which the outcome in assay [1], in [2], in [3], in assay [4], in assay [5] and in assay [6] was inactive. Besides, in [11], the result was inactive. In addition, the AC50 in assay [10] is 74.7 µM (active).

Take `CCO/C=C1\N=C(c2ccccc2)OC1=O`: the molecule was called inactive in assay [1], in [2], in assay [3], in [4], in assay [5] and in assay [6]. Also, the outcome in assay [7], in [10], in assay [11] and in assay [19] was inactive.
